In PubChem BioAssay AID1159580 (chemical genetic matrix, 2015):
Hit rate of the full screen: of about 5,500 compounds, about 2,000 (36%) were called active. About 18% were inconclusive and are not listed. Cut-off read from the data, not from the text of the source: active = normalized growth mostly below about 0.91 (no sharp cut-off); inconclusive = no clear call, values can overlap the other calls; inactive = mostly above about 0.92. Some of the results follow.

Assay: chemical genetic growth profiling, strain panel (AID 1159580);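 note: tested at 20 µM; growth read once vehicle control cultures reached saturation at 30 °C; 1 = growth at the plate median or of vehicle wells; lower values mean less growth of the strain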
Conditions: growth OD

Measured: normalized growth

COc1ccc2oc3ccccc3c(=O)c2c1
inactive: S. cerevisiae deletion strains, locus YJR043C, strain POL32, active compounds read low 0.932 | S. cerevisiae deletion strains, locus YJR075W, strain HOC1, active compounds read low 0.885 | S. cerevisiae deletion strains, locus YKL009W, strain mrt4, active compounds read low 0.886 | S. cerevisiae deletion strains, locus YKL068W, active compounds read low 0.949 | S. cerevisiae deletion strains, locus YKL190W, strain CNB1, active compounds read low 0.922 | S. cerevisiae deletion strains, locus YKR026C, strain gcn3, active compounds read low 0.927 | S. cerevisiae deletion strains, locus YKR091W, strain srl3, active compounds read low 0.945 | S. cerevisiae deletion strains, locus YLL041C, strain sdh2, active compounds read low 0.937 | S. cerevisiae deletion strains, locus YLR342W, strain FKS1 (second series), active compounds read low 0.945 | S. cerevisiae deletion strains, locus YLR342W, strain FKS1, active compounds read low 0.952 | S. cerevisiae deletion strains, locus YLR357W, strain rsc2, active compounds read low 1.09 | S. cerevisiae deletion strains, locus YLR370C, strain arc18, active compounds read low 0.946 | S. cerevisiae deletion strains, locus YMR129W, active compounds read low 0.95 | S. cerevisiae deletion strains, locus YMR307W, strain GAS1, active compounds read low 0.845 | S. cerevisiae deletion strains, locus YNL067W, strain RPL9B, active compounds read low 0.874 | S. cerevisiae deletion strains, locus YNL209W, strain ssb2, active compounds read low 0.934 | S. cerevisiae deletion strains, locus YNL322C, strain KRE1 (second series), active compounds read low 0.992 | S. cerevisiae deletion strains, locus YNR049C, strain mso1, active compounds read low 0.947 | S. cerevisiae deletion strains, locus YOL012C, strain htz1 0.651 | S. cerevisiae deletion strains, locus YOR080W, strain dia2, active compounds read low 0.959 | S. cerevisiae deletion strains, locus YOR136W, strain idh2, active compounds read low 0.922 | S. cerevisiae deletion strains, locus YOR265W, strain rbl2, active compounds read low 0.932 | S. cerevisiae deletion strains, locus YPL240C, strain hsp82, active compounds read low 0.931 | S. cerevisiae deletion strains, locus YPR167C, strain met16, active compounds read low 0.925
active: S. cerevisiae deletion strains, locus YJL187C, strain SWE1, active compounds read low 0.834 | S. cerevisiae deletion strains, locus YKL085W, strain MDH1 (second series), active compounds read low 0.914 | S. cerevisiae deletion strains, locus YKL085W, strain MDH1, active compounds read low 0.914 | S. cerevisiae deletion strains, locus YKL160W, strain elf1, active compounds read low 0.823 | S. cerevisiae deletion strains, locus YKR001C, strain vps1, active compounds read low 0.526 | S. cerevisiae deletion strains, locus YLL001W, strain dnm1, active compounds read low 0.875 | S. cerevisiae deletion strains, locus YLL026W, active compounds read low 0.879 | S. cerevisiae deletion strains, locus YLR027C, strain aat2, active compounds read low 0.855 | S. cerevisiae deletion strains, locus YLR039C, strain RIC1, active compounds read low 0.486 | S. cerevisiae deletion strains, locus YLR058C, strain SHM2, active compounds read low 0.861 | S. cerevisiae deletion strains, locus YLR102C, strain apc9, active compounds read low 0.907 | S. cerevisiae deletion strains, locus YLR221C, strain rsa3, active compounds read low 0.821 | S. cerevisiae deletion strains, locus YLR258W, strain gsy2, active compounds read low 0.871 | S. cerevisiae deletion strains, locus YLR262C, strain YPT6 (second series), active compounds read low 0.597 | S. cerevisiae deletion strains, locus YLR262C, strain YPT6, active compounds read low 0.577 | S. cerevisiae deletion strains, locus YLR268W, strain sec22, active compounds read low 0.84 | S. cerevisiae deletion strains, locus YLR320W, strain mms22, active compounds read low 0.464 | S. cerevisiae deletion strains, locus YLR330W, strain CHS5, active compounds read low 0.854 | S. cerevisiae deletion strains, locus YLR371W, strain rom2, active compounds read low 0.7 | S. cerevisiae deletion strains, locus YLR384C, strain iki3, active compounds read low 0.912 | S. cerevisiae deletion strains, locus YLR418C, strain cdc73, active compounds read low 0.659 | S. cerevisiae deletion strains, locus YML016C, strain PPZ1, active compounds read low 0.881 | S. cerevisiae deletion strains, locus YML032C, strain rad52, active compounds read low 0.755 | S. cerevisiae deletion strains, locus YML120C, strain ndi1, active compounds read low 0.742 | S. cerevisiae deletion strains, locus YML124C, strain tub3, active compounds read low 0.902 | S. cerevisiae deletion strains, locus YMR058W, strain fet3, active compounds read low 0.86 | S. cerevisiae deletion strains, locus YMR078C, strain ctf18, active compounds read low 0.852 | S. cerevisiae deletion strains, locus YMR125W, strain sto1, active compounds read low 0.713 | S. cerevisiae deletion strains, locus YMR205C, strain PFK2, active compounds read low 0.78 | S. cerevisiae deletion strains, locus YMR223W, strain ubp8, active compounds read low 0.84 | S. cerevisiae deletion strains, locus YMR231W, strain pep5, active compounds read low 0.915 | S. cerevisiae deletion strains, locus YNL071W, strain lat1, active compounds read low 0.421 | S. cerevisiae deletion strains, locus YNL128W, strain TEP1, active compounds read low 0.815 | S. cerevisiae deletion strains, locus YNL233W, strain BNI4, active compounds read low 0.81 | S. cerevisiae deletion strains, locus YNL248C, strain rpa49, active compounds read low 0.397 | S. cerevisiae deletion strains, locus YNL250W, strain rad50, active compounds read low 0.866 | S. cerevisiae deletion strains, locus YNL271C, strain bni1, active compounds read low 0.874 | S. cerevisiae deletion strains, locus YNL298W, strain CLA4, active compounds read low 0.869 | S. cerevisiae deletion strains, locus YNL307C, strain MCK1, active compounds read low 0.569 | S. cerevisiae deletion strains, locus YNR052C, strain pop2, active compounds read low 0.874 | S. cerevisiae deletion strains, locus YOL147C, strain pex11, active compounds read low 0.906 | S. cerevisiae deletion strains, locus YOR001W, strain rrp6, active compounds read low 0.825 | S. cerevisiae deletion strains, locus YOR061W, strain CKA2, active compounds read low 0.886 | S. cerevisiae deletion strains, locus YOR069W, strain VPS5, active compounds read low 0.918 | S. cerevisiae deletion strains, locus YOR070C, strain gyp1, active compounds read low 0.859 | S. cerevisiae deletion strains, locus YOR083W, strain WHI5, active compounds read low 0.789 | S. cerevisiae deletion strains, locus YOR106W, strain vam3, active compounds read low 0.817 | S. cerevisiae deletion strains, locus YOR144C, strain elg1, active compounds read low 0.904 | S. cerevisiae deletion strains, locus YOR184W, strain ser1, active compounds read low 0.771 | S. cerevisiae deletion strains, locus YOR270C, strain vph1, active compounds read low 0.528 | S. cerevisiae deletion strains, locus YOR290C, strain snf2, active compounds read low 0.686 | S. cerevisiae deletion strains, locus YOR316C, strain cot1, active compounds read low 0.903 | S. cerevisiae deletion strains, locus YPL051W, strain arl3, active compounds read low 0.772 | S. cerevisiae deletion strains, locus YPL078C, strain atp4, active compounds read low 0.773 | S. cerevisiae deletion strains, locus YPL106C, strain sse1, active compounds read low 0.78 | S. cerevisiae deletion strains, locus YPL241C, strain CIN2, active compounds read low 0.917 | S. cerevisiae deletion strains, locus YPR119W, strain clb2, active compounds read low 0.907 | S. cerevisiae deletion strains, locus YPR141C, strain kar3, active compounds read low 0.882 | S. cerevisiae deletion strains, locus YPR163C, strain tif3, active compounds read low 0.756 | S. cerevisiae deletion strains, strain wtn01, active compounds read low 0.87 | S. cerevisiae strains, strain wild type, active compounds read low 0.874
